Many of the other results were omitted from the sample, so hits are more common in it than they were.
SARS PLpro yeast: qHTS of Yeast-based Assay for SARS-CoV PLP; S. cerevisiae expressing SARS-CoV PLpro, growth rescue; Potency, µM (series often up to 32.9 µM), actives largely listed as activators; 330,000 tested, 0.19% active; AID 485353, 2010; further: nearly all actives have a fitted effect of over 55% in size
Shiga inhibitor: A qHTS for Small Molecule Inhibitors of Shiga Toxin; inhibition, % at 38.7 µM; AID 2315, 2010; 290,000 tested, 9.2% active; Vero cells, Shiga toxin protein synthesis inhibition reporter; in the data active means inhibition mostly above about 28%, no sharp cut-off; inactive means mostly below about 43%
CHX counter: Cycloheximide Counterscreen for Small Molecule Inhibitors of Shiga Toxin; cell reporter, cycloheximide protein synthesis inhibition counterscreen; max response, %; 300,000 tested, 12% active; AID 2314, 2010; in the data active means max response mostly above about 13%, no sharp cut-off; inactive means mostly below about 14%; further: read at 38.3 µM for the half of the compounds with a filed dose
TbPYK inhibitor: qHTS of Trypanosoma Brucei Inhibitors; pyruvate kinase (Trypanosoma brucei), Q57TT1; TbPYK enzyme, Kinase-Glo Plus ATP luminescence, 45 min; Potency, µM (top dose mostly 76.8 µM), usual class: inhibitors; 410,000 tested, 0.12% active; active means well fitted curve in the direction sought with a large enough effect; inconclusive means small, poorly fitted or top-dose-only effect, or another doubt; inactive means no such curve, though single readings can be large; an effect the other way counts as inactive or inconclusive; further: nearly all actives have a fitted effect of over 50% in size
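Quantitative HTS: titrated library compounds versus trypanosomal pyruvate kinase in TEA buffer (pH 7.2) containing KCl, MgCl2, BSA and Tween-20. Reactions were initiated with ADP, 130 uM final. Kinase-Glo Plus luminescence was read after 45 min at RT.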
LmPK inhibitor: qHTS Assay for Inhibitors of Leishmania Mexicana Pyruvate Kinase (LmPK) | AID 1721, 2009 | Q27686 | 290,000 tested, 0.37% active | purified LmPK, Kinase-Glo ATP luminescence, 1 h | Potency, µM (doses to about 57.5 µM), hits mostly inhibitors; active means well fitted curve in the direction sought with a large enough effect; inconclusive means small, poorly fitted or top-dose-only effect, or another doubt; inactive means no such curve, though single readings can be large; an effect the other way counts as inactive or inconclusive
Target sequence (Q27686 whole entry, looked up): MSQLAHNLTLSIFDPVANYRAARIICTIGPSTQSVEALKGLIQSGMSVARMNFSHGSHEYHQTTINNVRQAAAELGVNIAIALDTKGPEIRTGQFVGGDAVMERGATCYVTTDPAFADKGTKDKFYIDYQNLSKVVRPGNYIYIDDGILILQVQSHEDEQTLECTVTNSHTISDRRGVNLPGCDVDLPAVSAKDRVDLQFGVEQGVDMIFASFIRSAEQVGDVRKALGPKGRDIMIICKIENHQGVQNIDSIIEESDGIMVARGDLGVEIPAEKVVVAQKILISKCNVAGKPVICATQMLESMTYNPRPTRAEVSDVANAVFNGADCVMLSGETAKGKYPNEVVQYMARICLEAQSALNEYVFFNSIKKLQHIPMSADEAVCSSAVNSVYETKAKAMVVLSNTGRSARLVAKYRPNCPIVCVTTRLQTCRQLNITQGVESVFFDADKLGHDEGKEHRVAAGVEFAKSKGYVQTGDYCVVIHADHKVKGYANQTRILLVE
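Pyruvate kinase activity monitored as ATP production (luciferase luminescence). Conditions: 0.1 nM enzyme, 0.5 mM PEP, 0.1 mM ADP, 1 h, RT; normalized against uninhibited and no-enzyme wells.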
NS1 function inh: qHTS Assay for Inhibitors of Influenza NS1 Protein Function; AID 2326, 2010; 270,000 tested, 0.4% active; Potency, µM (doses to about 46.1 µM); further: actives are rising curves; nearly all actives have a fitted effect of over 50% in size
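A cell-based growth assay was used: compounds that relieve NS1-induced slow growth of budding yeast raise OD600. Assay medium was yeast nitrogen base with ammonium sulphate and -URA supplement, pH 6.0, with 2% galactose.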
Hits are given with their value; . = inactive; ? = inconclusive; / = no result shown; [ ] = remark or other dose. Unless noted, the call rests on the fitted dose curve.

SMILES	SARS PLpro yeast	Shiga inhibitor	CHX counter	TbPYK inhibitor	LmPK inhibitor	NS1 function inh
Cn1c(CN2CCCCC2)nc2cc(NC(=O)c3cccc(Br)c3)ccc21	.	.	.	.	.	.
O=S(=O)(Nc1cccc2cccnc12)c1ccccc1Br	/	.	28.4	/	/	/
N#Cc1ccccc1NC(=O)c1ccc(-c2ccccc2Cl)o1	.	123	30	.	.	.[9.22 µM]
CN(C)c1cccc(C(=O)NNC(=S)NC2CCCC2)c1	.	.	18	.	.	.
CCC1(c2ccc(F)cc2)NC(=O)N(CC(=O)N2CCN(S(=O)(=O)c3ccc(C)cc3)CC2)C1=O (configuration not stated)	.	/	/	.	/	/
CN(C)/C=C/C(=O)c1ccc([N+](=O)[O-])c(CS(=O)(=O)c2ccccc2)c1	.	.	.	.	.	.
O=C(Nc1ccccc1)c1ccc(CN2CCc3ccccc3C2)cc1	.	.	27	.	.	/
CCOC(=O)C1(Cc2ccc(OC)cc2)CCN(S(C)(=O)=O)CC1	.	50.1	47.1	.	.	.
Cc1ccc(Cn2c(C)c(CNCc3ccc(OC(C)C)cc3)c(C(=O)O)c2C)cc1	/	/	/	.	/	/
CCOCC(=O)NC1CCc2cc(OC)c(OC)c(OC)c2-c2ccc(SC)c(=O)cc21 (configuration not stated)	/	/	/	.	/	/
COCCCNc1oc(/C=C/c2cc(OC)c(OC)c(OC)c2)nc1C#N	/	/	/	.	/	/
COc1ccc(NC=O)c(C(=O)CCNC(C)=O)c1	/	.	.	/	/	/
COc1ccc(NC(=O)C2CCN(C(=O)[C@@H]3Cc4ccccc4CN3C(=O)OC(C)(C)C)CC2)cc1	.	.	.	.	.	.
C=CCN1N=C(/C=C/c2ccc(C)cc2)CCC1=O	.	92	35	.	.	/
CCCNC(=O)c1ccc2c(c1)ncn2-c1ccccc1OC	.	.	12	.	.	.
Cc1cc(C)n(C(=O)CNC(=O)c2cccs2)n1	.	.	.	.	.	.
CN(C)CCn1c(NCc2ccc3c(c2)OCO3)nc2ccccc21	.	.	.	.	.	.
COc1ccc(Br)cc1/C=N/Nc1cccc(C(=O)O)c1	.	.	49	.	.	.
COc1cc(OC)cc(C(=O)NNC(=O)CCC2CCCC2)c1	.	/	/	.	/	/
O=C(CCOc1ccccc1)Nc1nnc(-c2ccc3c(c2)OCCO3)o1	.	.	21	.	.[11.5 µM]	/
CCN(C(=O)C1CCC(CNS(=O)(=O)c2cccc3nsnc23)CC1)c1cccc(C)c1 (configuration not stated)	/	/	/	.	/	/
CCc1nnc(NS(=O)(=O)c2ccc(N/C=C/C(=O)c3ccc(OC)cc3)cc2)s1	.	86	51	.	.	.
O=[N+]([O-])c1cc(/C=N\O)ccc1Oc1ccc(F)cc1	.	.	27	.	.	.
COc1ccc(Cc2nc3ccc(C(=O)N4CCCC4)cc3o2)cc1OC	.	36	.	.	.	.
Cc1cc(C(=O)NCc2cccs2)no1	.	.	.	.	.	.
SMILES	SARS PLpro yeast	Shiga inhibitor	CHX counter	TbPYK inhibitor	LmPK inhibitor	NS1 function inh
COc1ccc(NC(=O)Nc2cnccn2)cc1	.	48	36	.	.	.
Cc1ccc(NC(=O)CNC(=O)c2ccco2)c(Cl)c1	.	47	25	.	.	.
N/C(=N\OC(=O)Cc1cccs1)c1ccc(Br)cc1	.	81.2	50.0	.	.	.
Cc1cc(C(=O)N/N=C/c2cccnc2)cs1	.	.	.	.	.	.
O=C(Nc1ccc(N2CCOCC2)cc1)Nc1cnsn1	.	34	44	.	.	.
CCn1c(C(=O)NCc2ccccc2Br)cc2oc3ccccc3c21	/	/	/	.	/	/
CCCc1cc(-c2n[nH]c(=S)n2-c2cccc(C)c2)cs1	.	.	.	?	?	.
CC1CCCN(C(=O)CSc2nnc3ccccn23)C1 (configuration not stated)	.	/	/	.	/	/
Cc1ccc(/C=N/n2c(C)nnc2C)s1	.	.	.	.	.	.
CCOC(=O)N/N=C(\CCC(=O)O)c1cccs1	.	35	17	.	.	.
COc1ccc(OCCC(=O)Nc2nccs2)cc1	.	.	.	.	.	.

Assay outcomes from PubChem BioAssay.
